Screening data deposited in PubChem BioAssay by National Center for Advancing Translational Sciences (NCATS).
Compounds with a hit are over-represented: about 6.2% of the library has one in this group of screens.
ATXN2 expr inh: reduces ATXN2 reporter expression in HEK-293 cells. Potency, µM (top dose mostly 57 µM), for the others: at the top dose activity change, negative = inhibition, usual class: inhibitors. 0.72% of 360,000 active. HEK-293 ATXN2-luciferase reporter, luminescence, 24 h; note: % is set by controls: 0 for no effect and ±100 for the full control effect; nearly all actives have a fitted effect of over 55% in size
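ATXN2-luciferase reporter cells (luciferase flanked by upstream and downstream ATXN2 gene portions) were treated 24 h at 37 °C with compounds at up to 57 uM. SteadyGlo luminescence gave expression; GF-AFC fluorescence gave viability.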
ATXN viability: reduces viability in counter-screen for ATXN expression inhibitors. 0.49% of 400,000 active. S2 cells (HEK-293 line with an ATXN2-luciferase reporter) viability, CellTiter-Fluor protease fluorescence, 24 h. Potency, µM (doses to about 56.7 µM), usual class: cytotoxic. AID 651635; note: nearly all actives have a fitted effect of over 40% in size
KB-3-1 tox: kills parental KB-3-1 adenocarcinoma cells | KB-3-1 viability, CellTiter-Glo ATP luminescence, 72 h | AID 1347075 | Potency, µM (titrated, usually from 46.1 µM), most hits filed as cytotoxic | 1.4% of 400,000 active; note: % is set by controls: 0 for no effect and ±100 for the full control effect; nearly all actives have a fitted effect of over 60% in size
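Using CellTiter-Glo luminescence, growth of non-resistant KB-3-1 adenocarcinoma cells is assessed 72 h after pin-tool compound addition at 37 °C. Normalized responses across the concentration series yield fitted curves.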
KB-V1 MDR tox: kills drug-selected multidrug resistant KB-V1 cells | KB-V1 MDR cells viability, CellTiter-Glo, 72 h | Potency, µM (highest dose often 46.1 µM), actives largely listed as cytotoxic | 3.4% of 400,000 active | AID 1347076; note: % is set by controls: 0 for no effect and ±100 for the full control effect; nearly all actives have a fitted effect of over 60% in size
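Potencies derive from concentration-effect curves fitted to normalized luminescence (CellTiter-Glo) of KB-V1 cells treated for 72 h at 37 degrees C in phenol-red-free DMEM containing 10% FBS.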
HT1080 IDH1KD tx: toxicity to HT-1080 IDH1 knockdown cells (counter line). AID 686971. 2% of 360,000 active. HT-1080 IDH1 knockdown viability, ATP luminescence, 48 h. Potency, µM (top dose mostly 46.1 µM), for the others: top-dose activity, negative = toxicity, actives largely listed as cytotoxic;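 note: 0% = DMSO wells and -100% = cell-free medium wells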
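Assay cells: HT-1080 with IDH1 knockdown, 750 per well, RPMI/5% FBS. Exposure: 48 h at 37 °C following 2 h pre-incubation. Read: CellTiter-Glo luminescence; fitted concentration-response, curve class assigned.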
HT1080NT lethal: kills 2HG-producing HT-1080-NT fibrosarcoma cells. AID 686970. HT-1080-NT fibrosarcoma viability, CellTiter-Glo ATP luminescence, 48 h. 1.6% of 360,000 active. Potency, µM (series often up to 46.1 µM), for the others: top-dose activity, negative = less viability, actives largely listed as cytotoxic;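 note: NT is the 2HG producing partner of a matched IDH1 knockdown line; 0% = DMSO-treated cells and -100% = media-only wells without cells; nearly all actives have a fitted effect of over 55% in size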
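HT-1080-NT fibrosarcoma cells (2HG-overproducing), 750 cells/well in RPMI with 5% FBS, dosed after 2 h and incubated 48 h at 37C. CellTiter-Glo luminescence normalized to DMSO and no-cell wells; concentration-response curves fitted and classed.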
Numbers without * were called inactive; i = inactive; ? = inconclusive; . = no result shown; [ ] = remark or other dose. Calls come from the whole dose curve; as a rule, active = well fitted curve in the direction sought with a large enough effect; inconclusive = small, poorly fitted or top-dose-only effect, or another doubt; inactive = no such curve, though single readings can be large; an effect the other way counts as inactive or inconclusive. Potency is the fitted concentration of half-maximal effect.

SMILES	ATXN2 expr inh	ATXN viability	KB-3-1 tox	KB-V1 MDR tox	HT1080 IDH1KD tx	HT1080NT lethal
ClCCN1CCCC1	8%	i	.	.	.	.
Cc1ccc(S(=O)(=O)N(C)C[C@H]2Oc3cc(Br)ccc3S(=O)(=O)N([C@H](C)CO)C[C@H]2C)cc1	?	?	?	?	-5%	-20%
Cc1cccc(CN2CC=C(c3noc(CCC(=O)Nc4ccc(C)c(F)c4)n3)CC2)c1	?	?	i	i	.	.
CCC(C)C(C)(COC(N)=O)COC(N)=O (stereo not drawn)	2%	i	.	.	.	.
CCC(=O)Nc1ccc(C(=O)OCc2ccccc2Cl)cc1	70%	?	i	15µM*	3%	3%
N#Cc1cc2c(nc1SCC(=O)Nc1cc(Cl)ccc1Cl)C1CCN2CC1	?	?	?	4.1µM*	?	?
CC(C)C(=O)Nc1ccc(C(=O)NCc2cccnc2)cc1	-5%	i	i	i	23µM*	?
COC(=O)c1c(C)n(Cc2ccccc2)c2ccc(O)cc12	0%	i	i	i	-15%	-22%
C[C@]12Cc3cn[nH]c3C[C@@H]1CC[C@@H]1[C@H]2CC[C@@]2(C)[C@H]1CC[C@]2(C)O	-11%	.	.	.	.	.
CCC1(O)C(=O)OCc2c1cc1n(c2=O)Cc2cc3cc(O)ccc3nc2-1 (stereo not drawn)	-74%	.	?	?	0.65µM*	0.73µM*
Cc1cc(C=C(C#N)C#N)ccc1N1CCCC1	-7%[11.3 µM]	i	i	i	8%	4%
O=C(NN=Cc1ccc(N(CCCl)CCCl)cc1Cl)c1cccnc1	?	?	i	i	-16%	-11%
CC[n+]1c(/C=C/N(C)c2ccccc2)sc2ccc(Cl)cc21	?	.	15µM*	12µM*	?	?
CCCOc1ccc(C(=O)CCC(=O)NNC(=O)c2ccncc2)cc1	2%	?	?	5.8µM*	-1%	4%
COc1ccc(NC(=O)CCn2cnc3onc(-c4ccc(F)cc4)c3c2=O)cc1OC	?	?	i	i	.	.
O=C(c1ccc2nc3ccc(Cl)cc3c(=O)n2c1)N1CCC2(CC1)OCCO2	2%	i	i	21µM*	-1%	11%
Cc1ccccc1C(=O)N1Cc2cnnn2-c2ccccc2C1C#N (stereo not drawn)	7%	i	i	i	13%	11%
Cc1ccccc1CN1Cc2cnnn2-c2ccccc2C1C#N (stereo not drawn)	?	.	?	?	6.5µM*	8.2µM*
Cc1cc(C)n2nc(SCC(=O)N3CCC4(CC3)OCCO4)nc2n1	6%	i	i	i	3%	20%
Cc1c(C=O)c2ccccc2n1Cc1ccccc1F	-18%	i	?	?	-4%	-19%
C[C@]12CCC3C(CC[C@H]4CC(O)CC[C@]34C)C1CC/C2=N/NC(=O)c1ccncc1 (stereo partly drawn)	-34%	?	i	i	-1%	-24%
CCc1ccc(-n2nc(C)c3c2NC(=O)CSC3c2ccc(OC)cc2OC)cc1 (stereo not drawn)	?	i	?	i	.	.
N#CC(c1ccccc1)c1cccc(Cl)n1 (stereo not drawn)	-4%	?	i	i	3%	2%
CC12CC[C@H]3[C@@H](CCC4(O)C[C@H](O)CCC34/C=N/NC(=O)c3ccccc3O)C1(O)CCC2C1=CC(=O)OC1 (stereo partly drawn)	?	i	?	?	18µM*	?
CCC(=O)Nc1ccc(Cl)c(Cl)c1	-7%	i	i	i	2%	-5%
SMILES	ATXN2 expr inh	ATXN viability	KB-3-1 tox	KB-V1 MDR tox	HT1080 IDH1KD tx	HT1080NT lethal
CC(=O)OC[C@]12CCC(C)=C[C@H]1O[C@@H]1[C@H](O)[C@@H](OC(C)=O)[C@@]2(C)[C@]12CO2	-71%	i	?	?	0.21µM*	?
Cc1cc(-n2c(/C=C/c3ccc(Br)s3)nc3ccccc3c2=O)ccc1Br	.	.	i	?	.	.
CCC(=NCCOc1ccc(Cl)cc1)c1c(O)n(C)c(=O)n(C)c1=O	-30%	i	?	18µM*	-14%	?
O=C(CCCN1CCC2(CC1)C(=O)NCN2c1ccccc1)c1ccc(F)cc1	?	i	i	?	0%	-2%
O=C(CN1CC=C(c2ccccc2)CC1)Nc1cc(Cl)ccc1Cl	-1%	i	i	?	8%	5%
CC[C@@]1(O)C(=O)OCc2c1cc1n(c2=O)Cc2cc3ccccc3nc2-1	0.019µM*	.	?	i	.	.
CCOc1ccc2nc(NC(=O)c3cccn(Cc4ccccc4Cl)c3=O)sc2c1	8%	i	i	?	.	.
CCCCn1nnnc1C(CCc1ccccc1)N1CCC(n2c(=O)[nH]c3ccccc32)CC1 (stereo not drawn)	?	?	?	4.1µM*	?	?
NC(CCc1ccccc1)c1csc(NC(=O)Nc2ccccc2Oc2ccccc2)n1 (stereo not drawn)	?	?	?	23µM*	?	23µM*
COc1ccc(-n2c(O)c(/C(C)=N/Nc3ccccc3)c(=O)[nH]c2=O)cc1	-23%	i	i	i	1.8µM*	1.6µM*
Cc1ccc(Cn2cccc(C(=O)Nc3ccc(C)c(Cl)c3)c2=O)cc1	-19%	i	?	i	.	.
CO[C@H]1C=C2CCN(C)[C@@H]2[C@@H]2c3cc4c(cc3C(=O)O[C@H]21)OCO4	.	i	.	.	.	.
COC(COC(N)=O)C1=C(N2CC2)C(=O)C(C)=C(N2CC2)C1=O (stereo not drawn)	3.5µM*	?	4.1µM*	?	3.3µM*	6.5µM*
Nc1c(C(=O)Nc2ccc(Cl)cc2)sc2nc3c(cc12)N1CCC3CC1	-6%	.	i	7.3µM*	.	.
CCCCn1c(=O)c(C(=O)Nc2cnccn2)c(O)c2ccccc21	-6%	i	7.3µM*	?	-28%	-19%
CCc1ccc(-n2c(SC(CC)C(=O)N(CC)CC)nc3n[nH]c(C)c3c2=N)cc1 (stereo not drawn)	?	?	i	i	.	.
CCC(=NCCN1CCCCC1)c1c(O)n(C)c(=O)n(C)c1=O	-2%	i	i	i	3%	7%
